For orientation: inhibition means the drop in the measured response relative to a control, in per cent.

Molecules are shown by their SMILES. Screen size: about 650,000 compounds; about 5,900 (0.91%) were called active. Rule as the data show it: active = inhibition above about 50%; inactive = the rest. The entries come from a sample that favours actives as a whole.

The results in this text go back to PubChem BioAssay AID1259374 (The Scripps Research Institute Molecular Screening Center, 2018).

Microphthalmia-associated transcription factor (Homo sapiens), sequence (O75030 whole entry, looked up): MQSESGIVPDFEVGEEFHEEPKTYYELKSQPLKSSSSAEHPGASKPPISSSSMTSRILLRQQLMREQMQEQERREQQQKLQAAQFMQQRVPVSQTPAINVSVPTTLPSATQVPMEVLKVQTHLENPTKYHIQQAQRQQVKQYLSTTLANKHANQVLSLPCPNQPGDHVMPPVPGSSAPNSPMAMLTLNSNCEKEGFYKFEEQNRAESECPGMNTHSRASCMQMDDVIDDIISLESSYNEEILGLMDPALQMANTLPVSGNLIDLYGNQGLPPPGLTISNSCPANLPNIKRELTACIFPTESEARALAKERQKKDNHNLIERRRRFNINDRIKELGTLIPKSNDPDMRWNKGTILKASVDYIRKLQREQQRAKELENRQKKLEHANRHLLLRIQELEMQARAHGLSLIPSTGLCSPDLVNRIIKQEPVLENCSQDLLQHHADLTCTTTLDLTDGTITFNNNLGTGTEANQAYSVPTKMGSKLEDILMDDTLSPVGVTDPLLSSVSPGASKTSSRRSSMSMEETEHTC

This assay has as its target Microphthalmia-associated transcription factor (Homo sapiens) (UniProt O75030). In words: MITF inhibitors, primary screen, biochemical, AlphaScreen, human (AID 1259374).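 Also: 0% = vehicle wells with protein.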 The note with it: AlphaScreen MITF homodimerization, bead proximity signal; at 2.6 µM; active compounds read high. For orientation: In Alpha technology, singlet oxygen from a donor bead excites a nearby acceptor bead.
Consider `CCOc1ccccc1N1C(=O)c2nccnc2C1=O`, for which the inhibition was 1.76% (inactive).

With `CCOC(=O)c1ccc2c(c1)nc(C(C)C)n2CC`, the inhibition was 29.7% (inactive). The result for `CCOc1cc(CN2CCC(n3nccc3NC(=O)C(C)(C)C)CC2)ccc1OC` reads -3.52% (inactive); that for `Cn1c(CC(=O)NNC(=O)CNC(=O)c2ccc(Br)cc2)nc2ccccc21`, 8.22% (inactive); that for `CC/C(C)=N\NC(=O)CCC(=O)Nc1ccccc1`, 7.54% (inactive).

As to `Cc1nc(CSc2ccc(-c3ccco3)nn2)cs1`, the inhibition was 5.98% (inactive). The result for `COc1ccc(Br)cc1CN1CCN(C(=O)c2cccnc2)CC1` reads 88.2% (active); that for `COc1ccc2c(c1)CC(c1nc(Nc3ccc4cnccc4c3)c3ccccc3n1)CO2` (centres undefined), 55.2% (active).

With `Cc1ccc(C(C)C)c(OCCN2CCNCC2)c1`, the inhibition was 74.9% (active). The result for `CC1CN(C(=O)COc2ccc(C(C)C)cc2Br)CC(C)O1` (centres undefined) reads -0.26% (inactive); that for `O=C(CSc1nn2c(=O)c3ccccc3nc2s1)c1ccccc1`, 8.41% (inactive). The result for `COc1cc([N+](=O)[O-])cc([N+](=O)[O-])c1NC(=O)N1CCOCC1` reads 11.6% (inactive); that for `COc1ccc(CN2CCN(Cc3cc(OC)ccc3OC)CC2)cc1`, 76.4% (active); that for `COc1ccc2c(c1)OC(C)CN(C(=O)C1CCCCCN1C)C2` (centres undefined), 1.95% (inactive). Next, `O=C(Nc1ccccc1)C(Cc1ccccc1)N1C(=O)c2ccccc2C1=O` (centres undefined): 3.18% (inactive).

For `COc1ccc(-c2cc(C(=O)OCC(=O)/C(C#N)=C(\C)N)c3ccccc3n2)cc1`, the inhibition was 7.78% (inactive). Next, `COc1ccc2c(c1)CC(C(=O)Nc1ccc(-c3cn[nH]c3)cc1C(=O)NCc1ccccc1)CO2` (centres undefined): 24.1% (inactive); `Cc1ccc2nc(CN3CCN(C=O)CC3)nc(N3CCSCC3)c2c1`: -5.97% (inactive); `O=C(N/N=C/c1ccccc1Cl)C(=O)N/N=C/c1ccccc1Cl`: 17.2% (inactive). Regarding `Cc1ccc(S(=O)(=O)N2CCN(Cc3ccc(F)cc3)CC2)cc1`, the inhibition was 49.5% (inactive). Consider `Nc1cccc(-c2ccc(C(=O)Nc3ccc(N4CCOCC4)cc3)s2)c1`, for which the inhibition is 13.4% (inactive).

In the case of `Cc1cc(NC(=O)Cn2cnc3c2c(=O)n(C)c(=O)n3C)no1`, the inhibition was 18% (inactive). Next, `O=C1CCCN1CCCNc1ccnc(Nc2nccc3ccccc23)n1`: -1.07% (inactive); `COCCNC(=O)Nc1ccc2nc(-c3ccco3)c(-c3ccco3)nc2c1`: 87.1% (active).

As for `CC(=O)C1=C(O)C(=O)N(CCCN(C)C)C1c1ccc(Br)cc1` (centres undefined), the inhibition is 4.38% (inactive).

Take `CC(C)(C)c1ccc(OCCCCNCCO)cc1`: the inhibition was -8.77% (inactive).

As to `Clc1ccccc1/C=N/Nc1nccnc1Cl`, the inhibition was -4.68% (inactive). The result for `COc1ccc(-c2nc(Nc3cc(OC)c(OC)c(OC)c3)c3[nH]cnc3n2)cc1` reads 63.2% (active); that for `NC(=O)CCn1cc(/C=C2\Cc3ccccc3C2=O)c2ccccc21`, -5.7% (inactive); that for `O=C1OC(c2ccc(F)cc2)=N/C1=C/c1ccc([N+](=O)[O-])cc1`, 5.42% (inactive). The result for `CCCCc1ccc(Nc2nc3ccccc3nc2NS(=O)(=O)c2ccc(Cl)cc2)cc1` reads 1.24% (inactive). For `CCc1ccc(N=c2oc3c(C)ncc(CO)c3cc2C(N)=S)cc1`, the inhibition is 3.64% (inactive). Take `COc1ccc(CN2CCC3(CC2)CC3C(=O)NCc2ccccc2C(F)(F)F)cc1O` (centres undefined): the inhibition is 0.47% (inactive). The result for `CCOc1cc(CN2CCN(Cc3ccccn3)CC2)ccc1OC` reads 62.3% (active); that for `O=C(OCCN=C1NS(=O)(=O)c2ccccc21)c1ccc([N+](=O)[O-])cc1`, -14% (inactive); that for `O=C(Cn1nnc2ccccc21)N/N=C/c1c(O)ccc2ccccc12`, 14.9% (inactive). The result for `Cc1cc(OCCCCN2CCOCC2)ccc1C(C)C` reads 27.1% (inactive); that for `COc1ccc(NC(=O)c2cc3n(n2)C(C(F)(F)F)CC(c2ccc(OC)c(OC)c2)N3)cc1OC` (centres undefined), 63.8% (active). For the compound `Clc1ccc(-c2csc(Nc3cccc4ccccc34)n2)cc1Cl`, the inhibition was 0.76% (inactive). Next, `CCC(C)NCCOCCOc1ccc(Br)cc1C` (centres undefined): 28.4% (inactive); `Cc1cc(NC(=O)CSc2ccc(-c3ccccn3)nn2)no1`: 78.7% (active); `COc1ccc(CN2CCN(C(=O)c3ccc(F)cc3)CC2)cc1OC`: 6.68% (inactive). Consider `CCC(C)NCCOCCOc1c(OC)cccc1OC` (centres undefined), for which the inhibition is 17.3% (inactive). The result for `Clc1ccc(CN2CCN(CC3CC=CCC3)CC2)cc1` (centres undefined) reads 78.5% (active); that for `CCOc1cc(/C=C2\NC(=S)NC2=O)cc(Br)c1OC`, 19.5% (inactive); that for `N/C(=N\OC(=O)c1cccc(F)c1)c1ccc(Cl)cc1`, 17.5% (inactive).

On to `COC(=O)c1sc(NC(=O)c2ccccc2C)c(C#N)c1C`, for which the inhibition is 58.6% (active). Next, `COc1cccc(C2Nc3ccc(C(=O)O)cc3C3C=CCC32)c1OC` (centres undefined): 13.7% (inactive); `COc1ccc(Cl)cc1-c1nc(SCC(=O)Nc2ccc([N+](=O)[O-])cc2C#N)n[nH]1`: 5.04% (inactive); `CCNc1nc(NCC)nc(C(=O)O)n1`: 55.1% (active). Next, `Cc1cnc(NCc2ccc3c(c2)OCO3)nc1NCCN1CCOCC1`: 16% (inactive); `Cc1ccc(C23CC4CC(CC(C(=O)NCC(=O)NN)(C4)C2)C3)cc1`: -4.06% (inactive). The result for `Cc1ccccc1C(=O)Nc1ccc(S(=O)(=O)NCc2ccccc2)cc1` reads 5.75% (inactive); that for `CCN1CCN(CCCOc2ccc(C(C)=O)cc2OC)CC1`, 77.9% (active); that for `O=C(Nc1ccc(C(=O)O)c(C(=O)O)c1)c1cccc(N2C(=O)c3ccc([N+](=O)[O-])cc3C2=O)c1` (tested in a mixture with another compound), 11.7% (inactive).

Take `N#C/C(=C\c1ccc(-c2ccc(S(N)(=O)=O)cc2)o1)C(N)=O`: the inhibition is 3.71% (inactive). The result for `C/C(=N\NC(=O)C(O)c1ccccc1)c1ccc2c(c1)CCCC2` (centres undefined) reads -5.38% (inactive); that for `Cc1cc(N2CCOCC2)ccc1/C=C1\C(=O)NC(=S)N(c2ccccc2)C1=O`, -14.9% (inactive). Next, `COc1ccc(CN2CCN(Cc3cc(OC)c(OC)c(OC)c3)CC2)cc1`: 70.5% (active). The result for `COc1cccc(C2C(C(=O)OC(C)C)=C(C)NC3=C2C(=O)CC(c2ccc(Cl)cc2)C3)c1OC` (centres undefined) reads -2.22% (inactive); that for `COCCn1nnnc1C(C)N(CCCO)Cc1cc2cc(C)ccc2[nH]c1=O` (centres undefined), -3.49% (inactive); that for `CC(=O)c1cccc(-c2nc(C)cc(NCc3nc4ccccc4[nH]3)n2)c1`, -6.7% (inactive). Turning to `COc1ccc(NC(=O)c2cc(C3CC3)on2)cc1`, the inhibition is -14% (inactive). In the case of `COc1ccc(COCC(O)CNCC(C)(C)CN(C)C)cc1OC` (centres undefined), the inhibition is 69.4% (active).

Take `Cc1cccc(OCCOCCN2CCC(C)CC2)c1C`: the inhibition was 24.9% (inactive).

Turning to `COc1cccc(/C=C(\C#N)c2nc3ccccc3[nH]2)c1OCc1ccc(Cl)cc1Cl`, the inhibition was 52.7% (active). With `N=C1/C(=C\c2ccc([N+](=O)[O-])o2)C(=O)N=C2SC(N3CCOCC3)=NN12`, the inhibition is 74.2% (active).

For the compound `CCOc1ccc2[nH]c(=O)c(CN(CCO)C(=O)c3ccco3)cc2c1`, the inhibition was 6.48% (inactive).

Regarding `CCC(C)c1ccccc1NC(=O)CN(C)CC(=O)Nc1ccccc1SC` (centres undefined), the inhibition was 89.7% (active). Take `CC(=O)N(C)c1ccc(NC(=O)COc2cc(C)ccc2C)cc1`: the inhibition is -10.1% (inactive). Next, `CN1CCN(Cc2c(O)ccc3c2O/C(=C\c2ccccc2Cl)C3=O)CC1`: 2.25% (inactive); `Cc1cc(OCC(O)CNCC(C)O)c(C(C)C)cc1Cl` (centres undefined): 0.85% (inactive). Next, `O=C(O)CN1C(=O)/C(=C\c2cccc(C(=O)O)c2)SC1=S`: 58.4% (active). Next, `O=C(CCCN1C(=O)/C(=C\c2ccco2)SC1=S)Nc1ccccc1C(=O)O`: 9.5% (inactive); `O=C(Cc1ccccc1[N+](=O)[O-])NNC(=O)Nc1ccccc1C(F)(F)F`: 13.8% (inactive).

As for `OC1CCCN(Cc2cccc(Cl)c2)C1` (centres undefined), the inhibition was -10.4% (inactive).

Take `COCc1nc2ccccc2n1CCc1noc(-c2cccs2)n1`: the inhibition was 8.99% (inactive).

Regarding `Cn1c(=NC(=O)CCOc2ccccc2)sc2cc(Br)ccc21`, the inhibition is 3.97% (inactive). The result for `C=CCNC(=O)C(=O)Nc1cc(C)ccc1OC` reads 12.4% (inactive); that for `COc1ccc(C(=O)NC(NC(=O)c2ccc(OC)cc2)c2cccc(OC)c2)cc1`, 9.45% (inactive); that for `CSc1ccc(CN2CCN(Cc3cccc(Oc4ccccc4)c3)CC2)cc1`, 52% (active). The result for `CC(CC(=O)N(CC(N)=O)C(C)C)c1ccccc1` (centres undefined) reads -5.95% (inactive). The result for `CN1CCN(c2nccnc2-c2cccc(C(=O)NCCO)c2)CC1` reads 4.98% (inactive); that for `O=C(Nc1nccs1)C(c1ccccc1)c1ccccc1`, -0.78% (inactive).

For `O=S(=O)(c1ccc2ccccc2c1)N1CCN(CC2CC3C=CC2C3)CC1` (centres undefined), the inhibition is -6.53% (inactive). Next, `CC(C)Nc1cc(N2CCN(c3ncccn3)CC2)c2noc3c2c1C(=O)c1ccccc1-3`: 5.09% (inactive). Regarding `CN(c1ccccc1)S(=O)(=O)c1ccc(C(=O)N2CCc3ccccc32)cc1`, the inhibition was -6.36% (inactive). Next, `CC(C)c1c(O)nc(SCC(=O)NC(C)(C)C)[nH]c1=O`: 9.94% (inactive); `CN(C(=O)c1ccccc1)c1cccc(N)c1`: -4.8% (inactive).

Regarding `O=C(CSc1ncnc2nc[nH]c12)c1ccc(O)c(O)c1`, the inhibition is 82.1% (active). For the compound `CCN(CC)C(=O)C1CCCN(c2cccc(C(=O)NCCOc3ccccc3)c2)C1` (centres undefined), the inhibition is 17.9% (inactive). The result for `Cc1ccc(S(=O)(=O)NC(=NC(CC(=O)O)C(=O)O)c2ccccc2)cc1` (centres undefined) reads -0.64% (inactive).

`CCOc1ccc(CN2CCN(Cc3cc(OC)ccc3O)CC2)cc1`: the inhibition was 20.6% (inactive). The result for `O=C(Nc1cccc(Cl)c1N1CCN(Cc2ccco2)CC1)c1ccc(Br)o1` reads -6.95% (inactive).
